Source: the supplement of paper PMC6555819

Experiments:
Test in all cases: PBM binding z-score (relative to random genomic background probes); higher = stronger binding; sequences stand for … in GC…GCGATTGACAGCGTAGAATGAAGG
[1] = system: FXR:RXRa (NR concentration 270 nM, RXRa partner concentration 90 nM)
Summary of the method: (§1)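 On custom Agilent 4×180K arrays, double-stranded probes with 34-nt variable regions carried direct-repeat seeds, single-nucleotide variants, half-site ablations or random human genomic background. Ligand-free nuclear receptor dimers were applied for 1 h, and binding was read with antibodies against each partner (one per run). Binding z-scores come from regression-normalized fluorescence, with the random background probes as reference.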

[2] = system: LXRa:RXRa (NR concentration 270 nM, RXRa partner concentration 90 nM)
Summary of the method: as §1

[3] = system: LXRa homodimer (NR concentration 270 nM)
Summary of the method: as §1

[4] = system: LXRb:RXRa (NR concentration 270 nM, RXRa partner concentration 90 nM)
Summary of the method: as §1

[5] = system: LXRb homodimer (NR concentration 270 nM)
Summary of the method: as §1

[6] = system: PPARa:RXRa (NR concentration 270 nM, RXRa partner concentration 90 nM)
Summary of the method: as §1

[7] = system: PPARg:RXRa (NR concentration 180 nM, RXRa partner concentration 90 nM)
Summary of the method: as §1

[8] = system: PPARg:RXRa 270nM:90nM, anti-RXR (NR concentration 270 nM, RXRa partner concentration 90 nM)
Summary of the method: as §1

[9] = system: PPARg:RXRa 30nM:10nM, anti-RXR (NR concentration 30 nM, RXRa partner concentration 10 nM)
Summary of the method: as §1

[10] = system: PPARg:RXRa 90nM:30nM, anti-RXR (NR concentration 90 nM, RXRa partner concentration 30 nM)
Summary of the method: as §1

[11] = system: PPARg:RXRa DBDmut IVT, anti-RXR (DBD mutation: RXRa K156A/R161A, NR concentration 270 nM, RXRa partner concentration 90 nM)
Summary of the method: as §1

[12] = system: PPARg:RXRa IVT, anti-PPARg (NR concentration 270 nM, RXRa partner concentration 90 nM)
Summary of the method: as §1

[13] = system: PPARg DBDmut:RXRa IVT, anti-PPARg (DBD mutation: PPARg1 K132A/R137A, NR concentration 270 nM, RXRa partner concentration 90 nM)
Summary of the method: as §1

[14] = system: PPARg DBDmut IVT, anti-PPARg (DBD mutation: PPARg1 K132A/R137A, NR concentration 270 nM)
Summary of the method: as §1

[15] = system: PPARg homodimer (NR concentration 180 nM)
Summary of the method: as §1

[16] = system: PXR:RXRa (NR concentration 270 nM, RXRa partner concentration 90 nM)
Summary of the method: as §1

[17] = system: PXR homodimer (NR concentration 270 nM)
Summary of the method: as §1

[18] = system: RARa:RXR (NR concentration 270 nM, RXRa partner concentration 90 nM)
Summary of the method: as §1

[19] = system: RARa homodimer (NR concentration 270 nM)
Summary of the method: as §1

[20] = system: RARb:RXRa (NR concentration 270 nM, RXRa partner concentration 90 nM)
Summary of the method: as §1

Sequence	PBM binding z-score [1]	PBM binding z-score [2]	PBM binding z-score [3]	PBM binding z-score [4]	PBM binding z-score [5]	PBM binding z-score [6]	PBM binding z-score [7]	PBM binding z-score [8]	PBM binding z-score [9]	PBM binding z-score [10]	PBM binding z-score [11]	PBM binding z-score [12]	PBM binding z-score [13]	PBM binding z-score [14]	PBM binding z-score [15]	PBM binding z-score [16]	PBM binding z-score [17]	PBM binding z-score [18]	PBM binding z-score [19]	PBM binding z-score [20]
GCAGACAGGTGAAACGCAGGTAACTGAGGGTGGC	-0.0768	-0.241	-0.455	-0.345	-0.944	0.632	0.492	-0.236	-0.698	-0.467	0.757	0.578	0.338	-0.375	-0.52	-0.257	-0.434	0.257	-0.289	0.65
CGTCCAAGGTCACAGGTCAGTGAAGAGATGACGG	7.44	5.62	1.31	4.1	0.374	6.12	7.73	6.93	3.6	5.82	4	5.24	0.709	0.624	2.75	4.99	0.786	6.06	1.32	5.63
AGAACGAGGGAAATGAGTTGATAGCACGGGTGGC	-0.469	-0.525	-0.561	-0.828	-0.449	-0.481	0.813	-0.497	-0.0468	-0.319	-0.231	-0.564	0.432	-0.941	-0.441	-0.411	0.0651	-0.474	-0.0061	-0.45
CGTACTGGGCCAAAGGTCATTGATTCCAATGCTC	4.8	5.21	4.25	5.04	0.838	6.66	12.7	10.7	10.2	12.9	5.43	7	0.296	-0.116	4.18	5.73	2.15	6.41	1.62	4.54
TCTCTTAGTTGATTAGGGCAACCGAAACAGCGGA	0.698	0.799	0.13	0.868	1.26	1.22	0.00699	2.24	3.88	3.1	2.63	1.67	0.796	1.17	1.28	0.757	0.477	0.892	0.846	1.51
TCGAGTAGGTTAACAATGGGGCATTCAGCTTTCT	0.324	3.77	-0.204	1.79	-0.704	1.59	0.576	1.22	1.31	1.29	3.65	2.78	0.124	0.191	0.25	0.403	-0.277	0.753	-0.553	0.976
TGAATGAGGTTATTAGATCAGGGAACGTTGCAAA	1.98	1.62	0.0291	1.3	0.0407	3.09	2.46	2.61	0.886	1.65	2.05	2.98	1.48	0.859	0.948	0.902	0.241	1.43	0.496	1.24
TCTTGTAGATCAAGCAGGTTGAGAAAGCCTGAGT	0.128	0.187	-0.471	-0.223	-0.57	0.441	-0.512	0.973	2.32	1.66	1.7	0.256	-0.788	-0.244	-0.463	0.124	-0.29	-0.172	-0.364	-0.242
CGAACTAGGTCAAGGACACTGAATCTCCGCACGC	3.6	2.34	0.392	1.61	-0.129	4.59	7.39	6.12	3.48	5.6	8.19	8.2	2.38	0.508	1.58	1.44	0.0266	1.97	0.291	4.04
CCTTACGGGTCACGAGGTGATAGCACGACGAGCG	6.73	4.27	-0.242	3.42	-0.279	5.82	7.42	6.5	3.14	5.75	3.97	5.24	1.17	1.06	3.17	3.69	-0.0631	5.02	0.649	4.27
GTACCAAGGTGAATGGGTCGTTGATGAGTAGGCG	0.456	0.288	-0.238	0.0453	-0.983	1.71	1.26	1.19	0.195	0.732	1.52	2.44	0.0637	-0.57	1.22	0.325	0.284	0.784	0.00879	1.64
GCTGCTAGGTCAGGTTGGTAAGCTAACGGGTACG	1.13	0.523	-0.37	0.0783	-0.406	1.51	0.427	0.848	-0.218	0.338	2.81	2.17	-1.03	-1.39	0.662	-0.0241	-0.591	0.597	-0.659	3.09
CCTACTGGGCCAAAAAGGTCCTTGATGCCGATAA	-0.386	-0.565	-0.584	-0.39	-0.811	0.631	0.195	0.889	-0.0812	0.211	3.01	2.44	-0.992	-1.33	-0.196	-0.29	-0.721	-0.161	-0.376	0.177
GCTTACTGGTCAAAGGTTATAGCATGAATAGAAT	2.63	2.93	0.195	2.9	-0.146	4.95	8.22	7.6	6.04	7.95	1.14	3.37	1.09	1.11	0.856	3.18	0.438	4.53	0.553	2.54
TCATATAGGTAAACAGGTGAAATTCCGTAAGTTA	1.25	1	0.35	1.2	-0.0512	2.32	2.75	3.22	4.19	3.8	4.59	4.41	1.27	1.49	1.3	1.03	0.625	1.67	2.19	0.689
CCCAGTTGGTCAAGGTCACACACGCTATAGGTAC	4.07	4.03	2.72	3.8	0.738	4.18	3.3	3.56	1.14	2.57	1.74	3.31	2.05	0.443	4.04	4.46	3.52	4.63	2.32	4.24
TAGCTTAGGTCATTCAGGGGCCAGTATAGAAAGC	4.82	4.33	0.984	3.31	1.67	3.69	1.38	2	0.369	1.11	1.24	1.84	0.465	1.33	2.5	2.96	0.636	4.06	0.433	3.88
TACCCTAGGTCAGATCGGGCCAGTATACGCTATA	2.3	4.7	5.49	2.57	2.46	1.98	1.12	1.34	0.45	1.33	0.709	2.17	0.146	-0.236	0.849	1.37	-0.0848	1.8	0.123	3.19
TCTTATAGATCAAGCAGGTTAAGAAAGCCTGAGT	0.514	0.381	-0.0643	0.19	-0.324	0.961	-0.00693	1.62	3.48	2.75	2.41	0.395	0.287	0.665	0.243	0.691	0.364	0.658	0.426	0.33
GGCACGAGGGCAAGTTGATAGCAGAGTTTGATGG	0.802	0.399	-0.191	0.444	-0.697	1.23	0.838	0.927	-0.291	0.52	2.14	1.32	-0.405	-1.03	0.282	1.01	0.171	0.665	-0.327	2.59
GCTGCCAGGTCAGGTTGGTCAGCTAACGGGTACG	1.58	0.973	-0.337	0.712	-0.51	1.64	0.272	0.752	-0.562	0.147	0.771	1.4	-0.447	-1.57	0.22	0.724	-0.291	1.25	-0.438	3.23
AGAATGAGGTTAAGATCAGGGGAACAGAATACAT	2.39	1.58	0.0516	1.98	0.284	3.55	2.33	2.48	0.75	1.88	3.34	2.63	1.57	0.78	1.05	1.43	0.765	2.02	0.798	1.95
ATCGCTAGGTAACCAAGTTCAGTGAATGCCGAAC	-0.315	0.156	-0.0176	-0.126	-0.754	0.318	-0.0825	-0.186	-0.453	-0.0897	-0.05	0.465	-0.411	-0.436	-0.86	1.57	1.12	0.267	-0.716	0.753
CAAACTAGGTCAAGGTCAAAATCGGTTTGTGCCA	6.5	5.02	3.14	4.66	1.58	6.16	9.66	7.73	6.38	7.81	8.64	9.04	2.23	3.4	2.8	4.7	1.74	4.78	1.1	5.1
TCTTGTAGATCATAGGTTAAGAAAGCCGAAGCCT	1.15	0.999	-0.0576	0.991	0.0364	2.8	4.38	5.93	4.93	6.23	1.8	1.96	0.499	1.11	0.856	0.84	-0.184	1.37	0.366	0.882
TCGAGTAGGTTAGGGGCATTCACAATGGCGTCGA	0.495	0.167	-0.286	0.973	-0.112	1.38	1.01	1.84	1.59	1.94	2.39	1.39	-0.325	-0.622	0.582	0.481	0.107	0.506	-0.0724	0.977
CCTATTAGTTCACCATAAGGGCAACCGAAGCTCG	1.35	2.07	0.985	1.29	0.844	1.67	0.515	0.652	-0.043	0.491	0.837	0.596	0.806	0.145	1.92	2.63	1.48	2.33	1.26	3.21
CGTCCAAGGTCAATGCTAGGTCAGTGATAGCATT	6.64	5.38	2.71	4.07	0.685	5.03	4.12	4.4	1.74	3.05	3.49	4.23	0.259	0.244	6.16	5.12	2	6.2	2.14	5.21
CCTACTGGGCCAAAGATCATTGATTCCAATGCTC	-0.285	-0.527	-0.374	-0.317	-0.68	3.5	6.88	7.31	6.04	7.74	4.33	4.24	-0.277	0.286	0.269	-0.408	-0.738	-0.185	-0.399	-0.0314
